# VCAM1 TNFa pot: TNF alpha stimulated VCAM1 expression potentiation | HUVEC TNFa-stimulated VCAM-1 immunofluorescence, high-content imaging; scaled per plate to unstimulated/TNFa-only wells | activation, % at 2 µM | hit rate 0.19% among 93,000;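 active = activation above the screen mean plus 3 SD, with well images confirming the hit on visual review, cut at about 28% in these data, passing the limit was not always enough; inconclusive = activation above that limit but images do not confirm it; inactive = activation not above that limit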;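 also: signal is the number of cytoplasmic VCAM-1 stained grains per positive cell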
# VCAM1 pot conf: potentiators of TNFa-induced VCAM1 expression, confirmation, imaging, HUVEC, triplicate retest; activation, % at 2 µM; shares compounds with VCAM1 TNFa pot; HUVEC TNFa-stimulated VCAM-1 immunofluorescence imaging; 230 tested, under 10 active;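 active = activation above 30% in triplicate retests at 2 µM, then confirmed by visual review of the well images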;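 also: scaled per plate between unstimulated and TNFa-stimulated DMSO control wells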
# Starred values were filed as active, the others as inactive; ? = inconclusive. Many of the other results were omitted from the sample, so hits are more common in it than they were.
SMILES,VCAM1 TNFa pot,others
C=C1N2CCC(CC2)C1(O)c1ccccc1C (stereo not given),-41,
COc1ccc(Oc2cc(NC(=O)c3nn(C)cc3[N+](=O)[O-])cc([N+](=O)[O-])c2)cc1,-90,
CCC(=O)OC1(c2cccc(C)c2)CC(C)N(C)CC1C (stereo not given),-4,
CCC(=O)c1cc(F)c(N2CCN(CC)CC2)cc1C,-1,
COc1ccc(CN2CC3CC(C2)c2cccc(=O)n2C3)cc1OC (stereo not given),-9,
CNP1(NC)=NC(C(F)(F)F)=NC(C(F)(F)F)=N1,0,
CSc1ccc(CNC2CN3CCC2CC3)cc1 (stereo not given),-93,
Cc1ccc(S(=O)(=O)N(C)CCCC(=O)N2CCN(c3ccccn3)CC2)cc1,81*,VCAM1 pot conf=-6
Cc1ccc2cccc(OC(=O)N3CCCC3)c2n1,?,VCAM1 pot conf=-7
O=c1[nH]c(=S)n(CCC2=CCCCC2)c(O)c1C=NCCCn1ccnc1,-5,

# Screening results as filed in PubChem BioAssay.
